In PubChem BioAssay AID1851 (National Center for Advancing Translational Sciences (NCATS), 2009):
“And” between values parts separate entries of the source, which are not always exact repeats. Identical values can stand only once. Among all 16,000 compounds or so, about 4,000 (25%) were called active. Not shown: some 26% with an inconclusive outcome. Calls come from the whole dose curve; as a rule, active = well fitted curve in the direction sought with a large enough effect; inconclusive = small, poorly fitted or top-dose-only effect, or effect the other way; inactive = no such curve, though single readings can be large or run the other way. These entries were drawn from the full list.

molecular target: Cytochrome P450 2C9 (Homo sapiens) (UniProt P11712); experiment: Cytochrome panel assay with activity outcomes; details: recombinant CYP, pro-luciferin dealkylation, luminescence, p450-cyp2c9; series mostly up to 57.1 µM; activity, negative = inhibition: at the top concentration
Sequence (P11712 whole entry, looked up): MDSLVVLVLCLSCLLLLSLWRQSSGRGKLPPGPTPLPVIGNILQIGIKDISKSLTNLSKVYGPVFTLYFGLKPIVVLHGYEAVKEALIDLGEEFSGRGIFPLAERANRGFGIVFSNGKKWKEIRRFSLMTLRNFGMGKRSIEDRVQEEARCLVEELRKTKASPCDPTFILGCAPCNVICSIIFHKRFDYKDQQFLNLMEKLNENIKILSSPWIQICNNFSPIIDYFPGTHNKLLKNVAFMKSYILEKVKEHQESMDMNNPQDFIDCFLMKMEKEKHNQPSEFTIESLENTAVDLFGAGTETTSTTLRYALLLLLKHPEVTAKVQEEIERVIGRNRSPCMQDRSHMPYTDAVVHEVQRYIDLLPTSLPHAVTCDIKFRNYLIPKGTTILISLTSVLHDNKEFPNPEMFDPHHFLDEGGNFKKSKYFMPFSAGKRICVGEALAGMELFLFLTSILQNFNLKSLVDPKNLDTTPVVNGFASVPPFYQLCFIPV
% is set by controls: 0 for no effect and ±100 for the full control effect.

AC50, active:
COc1ccc2c(c1)nc(SCC(=O)c1ccc(Br)s1)n2C 15.8 µM
CC(C)Cn1c(SCc2nc3ccccc3c(=O)[nH]2)nc2ccccc2c1=O 2 µM
CN(CCO)c1nc(N)c2c(N)nc3c(c2c1C#N)CC(=O)N3C1CCCC1 1.41 µM
CC(/C=N/n1c(-c2cccnc2)n[nH]c1=S)=C\c1ccccc1 10 µM
Cc1ccc2nc(SCC(=O)c3ccc4c(c3)OCO4)[nH]c2c1 5.01 µM
CCCCN1C(=O)NC(NC(=O)c2ccco2)(C(F)(F)F)C1=O (stereo unspecified) 12.6 µM
CCn1c2ccccc2c2cc(N=C3SC(CC(=O)Nc4ccccc4)C(=O)N3C)ccc21 (stereo unspecified) 0.126 µM
COc1ccc(-c2nn(-c3ccccc3)cc2/C=N/NC(=O)c2ccc3c(c2)OCO3)cc1 3.16 µM
COC(=O)[C@@]1(Cc2ccccc2)[C@H]2c3cc(C(=O)N4CCCC4)[nH]c3C[C@H]2CN1C(=O)c1ccccc1 0.794 µM
Cc1nc(Sc2ccccc2)c(C#N)cc1-c1ccccc1 5.01 µM
Cc1cc2ccccn2c1C(=O)c1ccc(Cl)cc1 11.2 µM
O=C(c1cc(-c2ccc(Cl)cc2Cl)on1)N1CCN(C(=O)c2ccco2)CC1 7.08 µM
CCOC(=O)c1c(NC(=O)CSc2nnc(C)s2)sc2c1CCCCC2 11.2 µM
COc1cc(C2C(C(=O)c3ccc(C)o3)=C(O)C(=O)N2CCc2ccccc2)ccc1O (stereo unspecified) 7.08 µM
Fc1ccc(SCCc2ccncc2)cc1 2 µM
CCS(=O)(=O)N1CCN(c2c(Cl)cccc2[N+](=O)[O-])CC1 11.2 µM
O=C(NCc1ccccc1)c1ccc(S(=O)(=O)N2CCCc3ccccc32)cc1 3.16 µM
Cc1ccc(OCCNC(=O)c2cc(-n3cnnc3)ccc2Cl)cc1C 11.2 µM
Cc1nc2ncnn2c(C)c1CCC(=O)Nc1ccc(S(=O)(=O)N2CCCCCC2)cc1 3.16 µM
CCCCSc1ccc2nc(-c3ccc(C#N)cc3)cn2c1 3.55 µM
COC(=O)C1=C(C)NC(C)=C(C(=O)OCCSc2ccccc2)[C@@H]1C 3.16 µM
Cc1ccc(C2=C(Cl)C(=O)C(c3ccc(C)cc3)=C(Cl)C2=O)cc1 1.58 µM
N#C/C(=C\c1ccc(O)c(O)c1)C(=O)OCCc1cccs1 15.8 µM
c1ccc(CN2c3ccccc3-c3nc4ccccc4n3C2c2ccccn2)cc1 (stereo unspecified) 7.94 µM
CC1(C)Cc2c(sc3nc(SCC(=O)NCc4ccccc4)n(-c4ccccc4)c(=O)c23)CS1 6.31 µM
Cc1nc2c(C(=O)N3CCOCC3)cnn2c(C)c1Cc1ccc(Cl)cc1 7.94 µM
CN1Cc2c(C(=O)OC(C)(C)C)ncn2-c2ccsc2C1=O 5.01 µM
CC(=O)c1ccc(N2CCC(c3cc(-c4ccc(Cl)cc4Cl)n[nH]3)CC2)c([N+](=O)[O-])c1 3.98 µM
Oc1c(Br)cc(CN(Cc2cc(Br)c(O)c(Br)c2)C2CCCCC2)cc1Br 2.51 µM
CSCC[C@H](NC(=O)CC(C)(C)C)c1nc2ccccc2[nH]1 14.1 µM
NCCCCCCCCCCNS(=O)(=O)c1cccc2c(Cl)cccc12 0.0501 µM

activity, negative = inhibition, inactive:
c1csc(CNCCCN2CCOCC2)c1 -17%
O=[N+]([O-])c1cccc(/C=N/Nc2cc(Cl)nc(-c3ccccc3)n2)c1 -21.3%
N[C@H](CCC(=O)NCS(=O)(=O)O)C(=O)O -16.3%
CC(=O)N1CCC2(CCCN(c3ccccn3)C2)CC1 1.68%
CC[n+]1c(/C=C/Nc2ccccc2)oc2ccccc21 3.83%
Cc1noc(C)c1C(=O)N1CCC[C@@]2(CCN(Cc3nccs3)C2)C1 -1.28%
O=c1c(-c2ccc(F)cc2)nc2cnc(N3CCOCC3)nc2n1C1CC1 10.8%
Cc1c(C(=O)O)nc(/C=C\C(=O)O)[nH]c1=O -11.9% [at 11.4 µM]
Cc1cnc(CNc2ccnc(-c3ccoc3)n2)cn1 12.6% [at 2.29 µM]
Cc1ccc(CCN2CC(C(=O)NCCN3CCOCC3)CC2=O)cc1 (stereo unspecified) -10.2%
CC(C)(C)c1cc(C(=O)O)c(CN2CCCCC2)o1 -7.32%
C/C(=N/OC(=O)c1cccc(Cl)c1)c1nccs1 -18.8%
CCOC(=O)CC1NC(=O)c2ccccc21 (stereo unspecified) -12.7%
Cc1cccc(OCC(=O)N/N=C\C=C\c2ccc3c(c2)OCO3)c1C 8.15%
CCCCCCCCCCCCCCC/C=C\[C@H](O)[C@@H](NC(=O)CCCCCCCCCCCCC)OC (tested in a mixture with another compound) -1.65%
C[C@@H](C(=O)Nc1ccc2ccccc2c1)[C@H]1C[C@]1(C)[C@H](NS(=O)(=O)c1ccc2ccccc2c1)c1ccccc1 6.98%
Cc1ccc(CS(=O)(=O)CCC(=O)NCCCN2CCCC2=O)cc1 -8.86%
CCOC(=O)C1(C(=O)O)NC(=O)CC1c1ccccc1 (stereo unspecified) -28.6%
O=c1c(-c2ccc(Cl)cc2)[n+]([O-])c2ccccc2n1OCc1ccccn1 -25.4%
Cc1ccccc1OCC(=O)NC(=S)Nc1ccc(Br)c(C)n1 -24.6%
CCOC(=O)c1[nH]c(C)c(/C(O)=C2\C(=O)C(=O)N(CCN3CCOCC3)C2c2cccs2)c1C (stereo unspecified) -25.1%
COc1ccc2c(c1OC)C(=O)OC2Nc1ncccc1C (stereo unspecified) 20.3%
CN1CCCC2(CCN(C(=O)c3cccn3C)CC2)C1 9.11%
CCOc1ccc(NC(=O)c2ccc(OC)cc2)cc1 -18.5%
CC(C)[C@H]1C(=O)C(C(N)=O)=C(O)[C@]2(O)C(=O)C3=C(O)c4c(O)ccc(N(C)C)c4C[C@H]3C[C@@H]12 -5.14%
CCCC1c2c(ccc3ccccc23)Oc2ccc3ccccc3c21 -4.51% [at 11.4 µM]
COc1ccc(F)cc1S(=O)(=O)NC(Cc1ccccc1)C(N)=O (stereo unspecified) -18.3%
COc1ccccc1-c1nc(Nc2ccncc2)c2ccccc2n1 -28.7% [at 2.29 µM]
N#Cc1c(-c2ccccc2)nc2n(c1=O)CCS2 -5.83%
C=CCn1c(-c2cccn(Cc3ccccc3)c2=O)n[nH]c1=S -28.8%
CON(C)C(=O)c1nnc2c(n1)[nH]c1ccccc12 -19% [at 11.4 µM]
C(=N/Nc1nnc2c(n1)[nH]c1ccccc12)/c1cccnc1 -16.8% [at 11.4 µM]
Cc1cc(C(F)F)n2nc(C(=O)Nc3sc4c(c3C#N)CCC(C)C4)nc2n1 (stereo unspecified) -11.3%
CN(C)/C=C/C(=O)c1ccc(Cl)cc1 -21.1%
Cc1onc(C(=O)/C=C/N(C)C)c1C(=O)Nc1nccs1 15.6%
Cc1cccc[n+]1CC(=O)Nc1ccc([N+](=O)[O-])cc1Cl 18%
O=C(Nc1nnc(COc2ccc(Cl)cc2)s1)c1ccc([N+](=O)[O-])cc1 8.46%
O=C1C[C@@H](O)[C@@H](O)[C@H]2[C@@H]3C(=O)N(C4CCCCC4)C(=O)[C@@H]3CC[C@H]12 14.6% [at 11.4 µM] and -0.457% [at 11.4 µM] and -8.99% [at 11.4 µM]
CCOC(=O)CCN1C(=O)[C@H]2[C@H]3[C@H](O)[C@H](O)C/C(=N/OC/C=C(\C)CCC=C(C)C)[C@H]3CC[C@@H]2C1=O 3.33% [at 11.4 µM]
O=C(O)[C@@H](Cc1c[nH]c2ccccc12)C(=O)NO -10.3% [at 11.4 µM]
Nc1nc(SCC(=O)O)[nH]c(=O)c1N -6.53% [at 11.4 µM]
CN1CCN(Cc2nc3cccc4c3c([n+]2[O-])-c2ccccc2-4)CC1 -11.8% [at 11.4 µM]
COc1ccc(OCc2nnc(SCC(=O)O)n2N)cc1 -18.9%
Cn1cccc1C(=O)N1CCC2(CCN(Cc3nccs3)CC2)CC1 -0.0603%
Cn1c(CCNC(=O)c2ccccc2Cl)n[nH]c1=S -15.2%
CCOC(=O)N/N=C1/C[C@@H](O)[C@@H](O)[C@@H]2[C@@H]3C(=O)N(Cc4ccc5c(c4)OCO5)C(=O)[C@H]3CC[C@H]12 -5.83% [at 11.4 µM]
C=C[C@]1(C)C[C@H](OC(=O)CO)[C@]2(C)C3C(=O)CC[C@]3(CC[C@H]2C)[C@H](C)[C@H]1O (stereo partly specified) 4.64% [at 11.4 µM]
CCn1nc(C)c(NC(=O)/C=C/c2cnn(C)c2C)c1C 6.79%
COCCn1c(=O)c(-c2cn(C)c3ccccc23)nc2cnc(Oc3ccccc3)nc21 -19%
COc1ccc2c(c1)N(CC[C@H]1CCCCN1C)c1ccccc1S2 -3.81% [at 11.4 µM]
CO[C@@H]1COC(=O)C/C=C\[C@@H](C)COC(=O)[C@H](COCc2ccccc2)NC(=O)C/C=C\[C@H]1C -9.13% [at 11.4 µM]
CCCc1nnc(SCC(=O)O)n1/N=C/c1ccc2c(c1)OCO2 -24.4%
CN(C)c1ncnc2ccc(-c3ccccc3C(F)(F)F)cc12 -18.7% [at 2.29 µM]
Cc1ccccc1-c1nccc(NCc2cccnc2)n1 -17.5% [at 2.29 µM]
O[C@@H](COc1cccc2ccccc12)CN1CCOCC1 5.45% [at 11.4 µM]
CC1(C)OC(C(N)=O)C(C(N)=O)O1 (stereo unspecified) -8.75%
COc1ccccc1CN1CCC2(CC1)CCN(S(C)(=O)=O)CC2 -4%
c1ccc(/C(=N/Nc2nc3ccccc3s2)c2ccccn2)cc1 -23.7% [at 11.4 µM]
COCCn1c(=O)cnc2cnc(Oc3ccccc3)nc21 -24.6%
Cc1cc(Cl)nc2ccc(Cc3ccc4nc(Cl)cc(C)c4c3)cc12 0.565% [at 11.4 µM]
